# CtBP-E1A blk = qHTS Assay for Inhibitors of the CtBP/E1A Interaction; CtBP / adenovirus E1A interaction (AlphaScreen); AlphaScreen GST-E1A/His-CtBP binding, 1536-well; stronger effect = lower value; activity change, % (no concentration beside the values); hit rate 0.49% among 340,000; AID 651724, 2012; in the data active = activity change below about -65%; inconclusive = mostly about -30% to -63%
#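 Protein mix (5X: 125 nM each GST-E1A, His-CtBP) was incubated with pinned compound 2 h at 37 deg C in dark, in 50 mM Tris pH 8.0 buffer with 300 mM NaCl. Glutathione donor and nickel acceptor beads followed; AlphaScreen signal read after 1 h.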
# IL-1B inflam inh = qHTS for Inhibitors of Inflammasome Signaling: IL-1-beta AlphaLISA Primary Screen. activity change, % at 57.5 µM. THP-1 LPS/ATP IL-1B secretion, AlphaLISA, 16 h; stronger effect = lower value. hit rate 4.7% among 360,000. AID 743279, 2014; in the data active = activity change below about -50%; inconclusive = mostly about -30% to -49%
#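 Secreted IL-1B measured by AlphaLISA bead assay after 16 h compound exposure of THP-1 cells; compounds (final up to 57.5 uM) added 1 h before LPS (250 ng/mL) and ATP (1.25 mM) stimulation; lower signal means less secretion.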
# TDP1 cell CPT = qHTS for Inhibitors of human tyrosyl-DNA phosphodiesterase 1 (TDP1): qHTS in cells in presence of CPT; chicken DT40 Tdp1-/-;hTDP1 cells + 20 nM CPT, ATP luminescence, 48 h; Potency, µM (series often up to 46.2 µM), for inactives: top-dose activity change, negative = growth inhibition, actives largely listed as inhibitors; hit rate 12% among 420,000; note: potency is the fitted concentration of half-maximal effect; nearly all actives have a fitted effect of over 55% in size
#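 Cell growth measured by CellTiter-Glo luminescence after a minimum 48 h, 37 C compound exposure with 20 nM CPT in Tdp1-knockout DT40 cells stably expressing hTDP1, seeded 400/well; qHTS titration format.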
# Six1-Eya2 inh = qHTS Assay for Inhibitors of the Six1/Eya2 Interaction | AlphaScreen GST-Six1/His-Eya2 binding, biochemical; stronger effect = lower value | activity change, % (concentration not given with the values) | hit rate 0.56% among 360,000; in the data active = activity change below about -65%; inconclusive = mostly about -30% to -63%
# Target sequence (O00167 whole entry, looked up): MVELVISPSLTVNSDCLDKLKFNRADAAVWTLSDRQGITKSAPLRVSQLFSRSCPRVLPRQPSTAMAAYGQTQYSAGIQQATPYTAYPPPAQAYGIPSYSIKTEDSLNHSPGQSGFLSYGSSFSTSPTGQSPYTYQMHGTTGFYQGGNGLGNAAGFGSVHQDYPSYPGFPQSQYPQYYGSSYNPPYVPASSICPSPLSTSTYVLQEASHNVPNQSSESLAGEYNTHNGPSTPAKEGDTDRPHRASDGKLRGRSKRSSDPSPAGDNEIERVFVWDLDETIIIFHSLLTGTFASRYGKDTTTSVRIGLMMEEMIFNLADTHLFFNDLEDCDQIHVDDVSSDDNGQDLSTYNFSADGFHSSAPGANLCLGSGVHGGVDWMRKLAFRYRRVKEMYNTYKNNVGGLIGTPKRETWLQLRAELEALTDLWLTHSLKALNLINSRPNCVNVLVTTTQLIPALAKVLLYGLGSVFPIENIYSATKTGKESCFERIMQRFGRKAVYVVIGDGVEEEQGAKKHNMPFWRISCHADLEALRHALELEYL
# Target sequence (Q15475 whole entry, looked up): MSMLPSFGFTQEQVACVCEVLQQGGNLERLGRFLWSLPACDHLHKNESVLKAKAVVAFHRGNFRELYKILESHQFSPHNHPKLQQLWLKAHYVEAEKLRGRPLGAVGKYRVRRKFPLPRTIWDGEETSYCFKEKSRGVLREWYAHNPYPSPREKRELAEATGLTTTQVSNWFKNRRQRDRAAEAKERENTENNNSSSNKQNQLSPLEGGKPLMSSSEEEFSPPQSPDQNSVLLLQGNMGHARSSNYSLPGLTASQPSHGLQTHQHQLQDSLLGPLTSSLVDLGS
#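 Compounds are tested against tagged Six1 and Eya2 proteins bridged by glutathione donor and nickel acceptor beads; after a one-hour incubation at 37 °C without light, AlphaScreen emission is recorded.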
# TDP1 inh = qHTS Assay for Inhibitors of Tyrosyl-DNA Phosphodiesterase (TDP1); AID 485290, 2010; Potency, µM (series often up to 130 µM), inactives show at the highest dose activity change, negative = inhibition, usual class: inhibitors; recombinant TDP1, AlphaScreen DNA substrate cleavage; Tyrosyl-DNA phosphodiesterase 1 (Homo sapiens), Q9NUW8; hit rate 0.28% among 350,000; note: potency is the fitted concentration of half-maximal effect; nearly all actives have a fitted effect of over 40% in size
#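 E. coli-derived human Tdp1, 1 nM final. Cpd preinc 15 min RT; substrate 15 nM final, 5 min RT; AS bead mix 10 ug/ml final, 10 min RT. Signal loss = tyrosine-FITC cleavage. No-enzyme wells = max signal.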
# TDP1 cell noCPT = qHTS for Inhibitors of human tyrosyl-DNA phosphodiesterase 1 (TDP1): qHTS in cells in absence of CPT | DT40 Tdp1-/- hTDP1 cells, no CPT, ATP luminescence, 48 h | Potency, µM (titrated, usually from 46.2 µM), for the others: at the highest dose activity change, negative = growth inhibition, usual class: inhibitors | hit rate 15% among 420,000 | AID 686978, 2013; note: potency is the fitted concentration of half-maximal effect; nearly all actives have a fitted effect of over 55% in size
#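 Camptothecin absent (DMSO only). Human TDP1-complemented DT40 knockout cells, 400 cells/well, 37 °C for minimum 48 hr; ATP measured via CellTiter-Glo, 30 min dark incubation, luminescence.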
# * hit, by the source's call; ? = inconclusive; nt = not tested or not shown; [ ] = another dose, or the depositor's remark. Only some compounds are listed: those with a hit (about 18% of all), similar ones and a draw of the others. Unless noted, calls come from the whole dose curve; as a rule, active = well fitted curve in the direction sought with a large enough effect; inconclusive = small, poorly fitted or top-dose-only effect, or another doubt; inactive = no such curve, though single readings can be large; an effect the other way counts as inactive or inconclusive. % is set by controls: 0 for no effect and ±100 for the full control effect.
SMILES,CtBP-E1A blk,IL-1B inflam inh,TDP1 cell CPT,Six1-Eya2 inh,TDP1 inh,TDP1 cell noCPT
CSCCC(NC(=O)c1ccc([N+](=O)[O-])cc1Cl)C(=O)OCC(=O)N(C)C (centres undefined),-18.0,57.7,-1.6%,7.2,0.0%,-5.1%
Cc1cc(C)c(Cn2c(C)c(CNCCCc3ccccc3)c(C(=O)O)c2C)c(C)c1,nt,nt,?,nt,2.5%,23.1µM*
COc1cc(-c2n[nH]c(=S)n2-c2cccc(C(F)(F)F)c2)cc(OC)c1OC,6.5,10.6,-8.3%,3.6,0.0%,-18.3%
CCN(Cc1ccccc1)S(=O)(=O)c1cc(C(=O)NC(C)C2CC3CCC2C3)ccc1OC (centres undefined),-11.3,-2.5,16.4µM*,-2.1,2.8%,14.6µM*
O=C(Oc1cccc(-n2cnnn2)c1)c1ccco1,5.4,0.0,-10.4%,13.1,5.6%[56.1 µM],?
O=C(NC1CCCC1)C(c1ccccc1)n1c(CSCCOc2ccccc2)nc2ccccc21 (centres undefined),-0.8,23.8,?,1.4,nt,16.4µM*
COc1ccc(-c2cc(=O)oc3c(C)c(OC(C)C(=O)NCc4ccccn4)ccc23)cc1 (centres undefined),-0.6,-8.7,?,0.8,nt,25.9µM*
O=C(NCCN1C(=O)S/C(=C\c2ccc(OC(F)F)cc2)C1=O)C1=COCCO1,0.0,-1.5,8.2µM*,0.0,-0.3%,7.31µM*
O=C(NCC(c1cccs1)N1CCOCC1)c1cc(F)cc(F)c1 (centres undefined),-1.4,21.4,20.6µM*,8.6,nt,14.6µM*
CCCCCn1c(=O)[nH]c2cc(C(=O)N3CCN(c4ccccc4F)CC3)ccc2c1=O,-0.1,27.5,?,0.4,0.0%,14.6µM*
COC(=O)c1c(C)oc2ccc(N(C(=O)c3ccncc3)S(=O)(=O)c3cc(C)c(C)cc3C)cc12,nt,nt,10.3µM*,nt,nt,5.17µM*
COc1ccccc1C(=O)Nc1cc2cc(Cl)ccc2oc1=O,5.5,23.1,-17.4%,11.9,1.0%,?
CCCc1nnc(NC(=O)c2cc3ccccc3o2)s1,6.9,-7.7,-0.6%,2.9,nt,-20.7%
C[C@H](C(=O)O)c1cccc(C(=O)c2ccccc2)c1,2.3,7.8,7.2%,5.5,8.5%,-2.7%
Cc1ccc(CN(C)C(=O)CN2C(=O)NC3(CCCc4ccccc43)C2=O)c(C)c1 (centres undefined),nt,-13.8,?,3.9,0.6%,20.6µM*
COc1ccc(S(=O)(=O)c2cnc3ccc(Cl)cc3c2N2CCCCC2C)cc1 (centres undefined),nt,nt,16.4µM*,nt,2.9%,23.1µM*
COc1ccc(N(C)C(=O)Cc2c(C(=O)O)n(C)c3ccccc23)cc1,nt,1.1,-3.2%,1.2,nt,-14.4%
CCCCc1cc(=O)oc2cc(OCc3cc(OC)c(OC)c(OC)c3)c(Cl)cc12,-0.7,18.2,?,7.1,2.6%,14.6µM*
Cc1cccc(N(C)C(=O)CN(C)S(=O)(=O)c2ccc3c(c2)c(=O)n(C)c(=O)n3C)c1,-9.2,26.5,-17.9%,0.8,7.5%,2.8%
COCCn1c(-c2ccc(F)cc2)nc2oc3cc(OC)ccc3c(=O)c2c1=O,-2.3,70.7,-15.8%,-0.3,nt,-28.6%
CN(CC(=O)Nc1cc(S(=O)(=O)N2CCCCCC2)ccc1Cl)Cc1ccc2c(c1)OCO2,-10.9,51.8,16.4µM*,15.0,0.2%[56.1 µM],?
O=S1(=O)C[C@@H](N2CCC[C@@H]2CO)[C@H](COCc2ccccc2)N1,3.7,-18.3,3.2%,2.2,nt,-21.7%
O=C1[C@H](O)[C@@H](O)C(=O)N1Cc1ccccc1,-3.9,-15.5,5.3%,-18.2,nt,-8.2%
